Experiment [1] addresses rat Glutamate, NMDA Agonist Site (GluNMDA), Grin1 (gene 24408) (UniProt P35439). Briefly: NVS_LGIC_rGluNMDA_Agonist: NovaScreen (NVS) Ligand-Gated Ion Channel Assay for rat Glutamate, NMDA Agonist Site (GluNMDA) (AID 2283327). The method in brief: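 Rat forebrain membranes, radioligand binding in the agonist-site protocol; 1 h after dosing; filter-based scintillation counting. Single-concentration duplicate screen at 25 uM, then concentration-response up to 50 uM for actives; gain-of-signal vs DMSO.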

The target of experiment [2] is human Androgen Receptor (AR), AR (gene 367) (UniProt P10275). The experiment can be described thus: NVS_NR_hAR: NovaScreen (NVS) Nuclear Receptor Binding Assay for human Androgen Receptor (AR) (AID 2283332). The method in brief:
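Actives from a duplicate 25 uM single-point screen went on to concentration series. Read-out after 20 h was scintillation counting of displaced radioligand in LnCAP extract, with DMSO as baseline.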

The target in experiment [3] is rat Glutamate, MK-801 Agonist Site (GluNMDA_MK801), Grin1 (gene 24408) (UniProt P35439). The experiment can be described thus: NVS_LGIC_rGluNMDA_MK801_Agonist: NovaScreen (NVS) Ligand-Gated Ion Channel Assay for rat Glutamate, MK-801 Agonist Site (GluNMDA_MK801) (AID 2283340). A digest of the protocol: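 Radioligand binding at MK-801 site in rat forebrain membranes, 1.5 h incubation, filter-based scintillation counting. Initially 25 uM in duplicate; actives then run in concentration-response up to 50 uM, fitted for gain of signal versus DMSO.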

A further experiment deals with NCBI gene 100848466. The experiment can be described thus: NVS_NR_bPR: NovaScreen (NVS) Nuclear Receptor Binding Assay for bovine Progextron Receptor (PR) (AID 2283343).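 Further: actives lower bound radioligand signal below DMSO meaning displacement of the label.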 A digest of the protocol: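 Bovine uterine membrane preparation, cell-free; radioligand competitive displacement measured by scintillation counting 18 hours after dosing. Loss of signal versus DMSO baseline indicates binding; primary HTS single concentration 25 uM in duplicate, actives followed in concentration series.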

Experiment [4] deals with human Constitutive Androstane Receptor (CAR), NR1I3 (gene 9970) (UniProt Q14994). The experiment can be described thus: NVS_NR_hCAR_Antagonist: NovaScreen (NVS) Nuclear Receptor Binding Assay for human Constitutive Androstane Receptor Antagonism (CAR) (AID 2283344). The method in brief: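 Cell-free TR-FRET binding read 1 h after dosing, antagonist mode; loss of signal versus DMSO baseline. Primary screen in duplicate at a single 25 uM; actives retested in concentration series.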
Chain of human Constitutive Androstane Receptor (CAR), NR1I3 (gene 9970) (Q14994 whole entry, looked up): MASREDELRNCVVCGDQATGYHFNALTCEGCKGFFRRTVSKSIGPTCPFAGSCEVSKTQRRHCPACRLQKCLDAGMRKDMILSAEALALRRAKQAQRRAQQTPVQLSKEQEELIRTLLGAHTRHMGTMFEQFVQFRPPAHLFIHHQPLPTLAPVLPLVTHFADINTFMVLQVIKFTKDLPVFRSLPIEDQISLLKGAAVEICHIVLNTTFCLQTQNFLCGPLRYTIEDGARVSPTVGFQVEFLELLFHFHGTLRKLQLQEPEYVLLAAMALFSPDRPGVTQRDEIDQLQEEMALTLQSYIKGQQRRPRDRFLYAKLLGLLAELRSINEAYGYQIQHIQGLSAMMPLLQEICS

The target of experiment [5] is bovine Estrogen Receptor (ER), ESR1 (gene 407238) (UniProt P49884). Briefly: NVS_NR_bER: NovaScreen (NVS) Nuclear Receptor Binding Assay for bovine Estrogen Receptor (ER) (AID 2283345).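 Further: actives lower the bound radioligand count which means they displace the ER ligand.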 The method in brief:
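Bovine uterine membranes; tritiated or iodinated radioligand; competitive displacement; 18 h; scintillation read; DMSO negative control; 25 uM duplicates, then concentration series for actives.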

Experiment [6] has as its target Estrogen receptor (Homo sapiens) (UniProt P03372). The experiment can be described thus: NVS_NR_hER: NovaScreen (NVS) Nuclear Receptor Binding Assay for human Estrogen Receptor (ER) (AID 2283348). The method in brief: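 Cell-free radioligand binding with protein extracted from MCF7 cells; scintillation counting 18 hours after dosing. Loss of signal versus DMSO baseline read as displacement; primary single-concentration screen at 25 uM in duplicate, actives retested in concentration series.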

For experiment [7] the target is unchanged. Briefly: OT_ER_ERaERa_1440: Odyssey Thera (OT) 24-hour HEK293T Protein-Complementation Assay for Estrogen Receptor-alpha/-alpha Homodimer (AID 2283349).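 Further: hits raise fluorescence above DMSO for agonists and antagonists alike.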 The method in brief: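 Readout is the rise in mean fluorescence from reporter fragment complementation when ERα LBD (aa 310-547) units dimerize in HEK293T cells. Measured 24 h after dosing and analysed as increase over DMSO control.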

The target in experiment [8] is Bile acid receptor (Homo sapiens) (UniProt Q96RI1). The experiment can be described thus: NVS_NR_hFXR_Antagonist: NovaScreen (NVS) Nuclear Receptor Binding Assay for human Farnesoid X Receptor Antagonism (FXR) (AID 2283350). The method in brief: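 Cell-free TR-FRET ligand-binding read-out on human FXR (NR1H4) in antagonist mode, measured 1 h after dosing. Primary screen in duplicate at 25 uM, actives retested in concentration series; signal loss scored versus DMSO.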
Chain of Bile acid receptor (Homo sapiens) (Q96RI1 whole entry, looked up): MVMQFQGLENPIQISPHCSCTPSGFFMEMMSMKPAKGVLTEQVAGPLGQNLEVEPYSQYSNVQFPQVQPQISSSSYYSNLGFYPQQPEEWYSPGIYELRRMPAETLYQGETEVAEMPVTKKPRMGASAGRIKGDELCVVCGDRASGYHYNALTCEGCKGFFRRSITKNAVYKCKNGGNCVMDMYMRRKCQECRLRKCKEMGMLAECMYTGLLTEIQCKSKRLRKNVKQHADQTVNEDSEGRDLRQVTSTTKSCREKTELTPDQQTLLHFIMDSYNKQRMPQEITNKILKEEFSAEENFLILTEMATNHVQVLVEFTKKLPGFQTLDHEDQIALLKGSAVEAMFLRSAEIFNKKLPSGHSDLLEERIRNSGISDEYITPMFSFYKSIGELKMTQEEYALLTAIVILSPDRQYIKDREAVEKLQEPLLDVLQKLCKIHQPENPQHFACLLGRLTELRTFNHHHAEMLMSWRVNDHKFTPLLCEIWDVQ

The test system of experiment [9] is guinea pig Histamine Receptor (H2), gene 100729734. The experiment can be described thus: NVS_GPCR_gH2: NovaScreen (NVS) G Protein-Coupled Receptor Assay for guinea pig Histamine Receptor (H2) (AID 2283342). The method in brief:
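Radioligand displacement on guinea pig striatal membranes, 1 h after dosing, filter-based scintillation counting; loss of signal versus DMSO. Single-point screen at 25 uM in duplicate, then concentration-response up to 50 uM.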

Experiment [10] has as its target chimpanzee Androgen Receptor (AR), AR (gene 747460) (UniProt O97775). Briefly: NVS_NR_cAR: NovaScreen (NVS) Nuclear Receptor Binding Assay for chimpanzee Androgen Receptor (AR) (AID 2283346). A digest of the protocol: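 Cell-free radioligand displacement using receptor protein extracted from Sf9/Sf21 cells; bound radioligand measured by scintillation counting 72 hours after chemical dosing. Loss of signal versus DMSO baseline indicates binding; primary screen single-concentration in duplicate at 25 uM, actives followed in concentration series.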

Experiment [11] concerns the target human Serotonin, 5-Hydroxytryptamine Receptor 3 (5HT3), HTR3A (gene 3359) (UniProt P46098). The experiment can be described thus: NVS_LGIC_h5HT3: NovaScreen (NVS) Ligand-Gated Ion Channel Assay for human Serotonin, 5-Hydroxytryptamine Receptor 3 (5HT3) (AID 2283325). The method in brief:
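Radioligand displacement binding to human 5-HT3 from HEK293 membranes, read by filter-based scintillation counting after 1 h. Screen at 25 uM in duplicate; chemicals passing threshold were retested in concentration-response up to 50 uM.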

Experiment [12] deals with rat Glycine Receptor, Strychnine-sensitive (GlyRStrySens), Glra1 (gene 25674) (UniProt P07727). The experiment can be described thus: NVS_LGIC_rGlyRStrySens: NovaScreen (NVS) Ligand-Gated Ion Channel Assay for rat Glycine Receptor, Strychnine-sensitive (GlyRStrySens) (AID 2283341). The method in brief:
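Radioligand displacement on rat spinal cord membranes, 1 hr, filter scintillation read-out. Single-concentration duplicate screen at 25 uM; chemicals meeting threshold (e.g., 30% inhibition) rerun in concentration-response up to 50 uM. Loss of binding fitted versus DMSO.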

Experiment [13] addresses Glutamate receptor ionotropic, kainate 1 (Rattus norvegicus) (UniProt P22756). Briefly: NVS_IC_rKAR: NovaScreen (NVS) Ion Channel Assay for rat Kainic Acid Receptors (KAR) (AID 2283334; active means hit-call score of the fitted dose curve at least 0.9, where 1 is the maximum; inactive means score below 0.9). A digest of the protocol:
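Radioligand displacement binding using rat forebrain membranes, 1 h incubation, filter-based scintillation counting. Screened in duplicate at 25 uM, with actives retested in concentration-response up to 50 uM; fitted against DMSO.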

31 compounds from PubChem BioAssay (EPA / NIEHS) can be followed below.

Values joined by “and” are separate entries in the source; they are usually repeats but may differ in a detail not shown here. Equal entries are not always repeated. Inconclusive results are not listed. Some compounds were tested as several samples or in several runs, with calls that do not always agree. Active and inactive are the calls of the source. How the source made its calls, unless noted: active means hit-call score of the fitted dose curve at least 0.9, where 1 is the maximum; inconclusive means response in the unintended direction; inactive means score below 0.9.

Chain of Estrogen receptor (Homo sapiens) (P03372 whole entry, looked up): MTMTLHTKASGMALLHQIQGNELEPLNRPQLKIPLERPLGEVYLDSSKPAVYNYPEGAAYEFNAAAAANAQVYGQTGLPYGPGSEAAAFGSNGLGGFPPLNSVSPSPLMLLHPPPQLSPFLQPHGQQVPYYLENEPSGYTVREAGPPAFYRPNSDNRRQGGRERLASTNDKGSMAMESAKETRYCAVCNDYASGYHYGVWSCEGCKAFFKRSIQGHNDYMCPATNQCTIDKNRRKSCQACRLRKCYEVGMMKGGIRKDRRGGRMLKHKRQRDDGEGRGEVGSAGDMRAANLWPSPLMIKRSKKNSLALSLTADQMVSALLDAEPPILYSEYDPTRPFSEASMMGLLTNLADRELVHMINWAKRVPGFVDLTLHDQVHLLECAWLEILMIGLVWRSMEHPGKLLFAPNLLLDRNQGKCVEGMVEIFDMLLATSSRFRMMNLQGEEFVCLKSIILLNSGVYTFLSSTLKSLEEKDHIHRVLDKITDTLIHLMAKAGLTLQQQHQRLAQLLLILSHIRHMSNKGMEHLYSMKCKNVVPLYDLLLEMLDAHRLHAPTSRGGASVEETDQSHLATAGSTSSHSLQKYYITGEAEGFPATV
Chain of chimpanzee Androgen Receptor (AR), AR (gene 747460) (O97775 whole entry, looked up): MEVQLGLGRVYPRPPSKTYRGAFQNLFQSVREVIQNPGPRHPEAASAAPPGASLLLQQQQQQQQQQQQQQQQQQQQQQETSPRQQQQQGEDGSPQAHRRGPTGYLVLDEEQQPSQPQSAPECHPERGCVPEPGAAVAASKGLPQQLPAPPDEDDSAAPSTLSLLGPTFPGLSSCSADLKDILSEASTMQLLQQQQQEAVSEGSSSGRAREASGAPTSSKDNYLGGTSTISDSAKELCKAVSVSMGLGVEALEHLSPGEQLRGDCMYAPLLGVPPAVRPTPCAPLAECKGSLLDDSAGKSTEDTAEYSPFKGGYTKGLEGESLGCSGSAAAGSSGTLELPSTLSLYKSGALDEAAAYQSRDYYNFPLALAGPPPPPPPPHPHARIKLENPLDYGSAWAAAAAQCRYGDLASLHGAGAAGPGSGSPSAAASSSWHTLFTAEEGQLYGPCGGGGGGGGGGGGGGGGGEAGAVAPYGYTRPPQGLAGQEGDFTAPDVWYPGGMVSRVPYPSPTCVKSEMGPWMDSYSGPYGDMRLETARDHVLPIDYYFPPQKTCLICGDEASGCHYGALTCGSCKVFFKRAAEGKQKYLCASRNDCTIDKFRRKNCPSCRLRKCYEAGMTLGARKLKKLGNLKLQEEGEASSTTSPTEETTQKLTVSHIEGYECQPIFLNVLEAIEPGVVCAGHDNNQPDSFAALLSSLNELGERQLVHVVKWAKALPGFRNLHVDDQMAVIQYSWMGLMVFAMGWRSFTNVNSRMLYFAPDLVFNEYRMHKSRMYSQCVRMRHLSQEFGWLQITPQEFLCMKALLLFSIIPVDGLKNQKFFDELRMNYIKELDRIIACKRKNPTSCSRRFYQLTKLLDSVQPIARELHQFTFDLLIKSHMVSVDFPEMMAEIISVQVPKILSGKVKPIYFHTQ
Chain of bovine Estrogen Receptor (ER), ESR1 (gene 407238) (P49884 whole entry, looked up): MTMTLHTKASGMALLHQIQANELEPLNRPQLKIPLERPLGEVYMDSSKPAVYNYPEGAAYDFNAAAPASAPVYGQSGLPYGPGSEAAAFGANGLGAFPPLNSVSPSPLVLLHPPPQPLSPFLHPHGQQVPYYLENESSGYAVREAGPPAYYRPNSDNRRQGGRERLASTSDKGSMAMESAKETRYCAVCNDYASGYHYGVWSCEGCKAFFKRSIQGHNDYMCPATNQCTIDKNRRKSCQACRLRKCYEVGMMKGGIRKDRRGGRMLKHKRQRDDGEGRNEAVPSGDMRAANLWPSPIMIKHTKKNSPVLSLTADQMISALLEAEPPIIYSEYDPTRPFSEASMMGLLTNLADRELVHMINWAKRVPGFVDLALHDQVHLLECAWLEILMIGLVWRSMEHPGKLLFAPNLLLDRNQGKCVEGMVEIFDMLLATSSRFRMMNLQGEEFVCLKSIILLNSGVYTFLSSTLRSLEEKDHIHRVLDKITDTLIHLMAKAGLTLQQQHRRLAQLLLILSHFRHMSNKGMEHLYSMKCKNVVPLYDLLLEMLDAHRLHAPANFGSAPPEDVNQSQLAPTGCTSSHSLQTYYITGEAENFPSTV
Chain of Glutamate receptor ionotropic, kainate 1 (Rattus norvegicus) (P22756 whole entry, looked up): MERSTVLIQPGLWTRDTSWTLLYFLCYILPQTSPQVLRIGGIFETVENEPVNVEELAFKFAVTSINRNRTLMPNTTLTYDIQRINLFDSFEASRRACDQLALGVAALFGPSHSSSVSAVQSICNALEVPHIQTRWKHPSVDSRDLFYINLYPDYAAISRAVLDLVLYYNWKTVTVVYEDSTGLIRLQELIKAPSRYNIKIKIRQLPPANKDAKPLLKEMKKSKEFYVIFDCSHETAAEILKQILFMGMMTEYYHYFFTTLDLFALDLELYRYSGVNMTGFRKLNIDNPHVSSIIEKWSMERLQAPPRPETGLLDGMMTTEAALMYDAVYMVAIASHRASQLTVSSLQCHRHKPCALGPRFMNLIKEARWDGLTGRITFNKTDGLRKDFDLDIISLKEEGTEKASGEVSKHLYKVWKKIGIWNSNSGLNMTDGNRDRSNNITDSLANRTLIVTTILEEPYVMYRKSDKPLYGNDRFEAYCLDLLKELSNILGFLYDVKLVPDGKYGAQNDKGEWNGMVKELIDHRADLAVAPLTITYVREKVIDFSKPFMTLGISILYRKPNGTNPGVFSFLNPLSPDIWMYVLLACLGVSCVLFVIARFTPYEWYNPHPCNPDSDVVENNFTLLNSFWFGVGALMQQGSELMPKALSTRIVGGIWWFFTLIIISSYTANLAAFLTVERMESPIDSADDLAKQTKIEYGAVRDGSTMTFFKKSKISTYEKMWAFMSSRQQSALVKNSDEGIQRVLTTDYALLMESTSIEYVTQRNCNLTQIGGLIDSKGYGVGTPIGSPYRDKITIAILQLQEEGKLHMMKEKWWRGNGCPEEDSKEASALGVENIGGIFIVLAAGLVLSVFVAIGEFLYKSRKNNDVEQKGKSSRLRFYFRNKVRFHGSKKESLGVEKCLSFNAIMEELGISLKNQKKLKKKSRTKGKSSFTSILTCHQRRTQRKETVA
Chain of human Serotonin, 5-Hydroxytryptamine Receptor 3 (5HT3), HTR3A (gene 3359) (P46098 whole entry, looked up): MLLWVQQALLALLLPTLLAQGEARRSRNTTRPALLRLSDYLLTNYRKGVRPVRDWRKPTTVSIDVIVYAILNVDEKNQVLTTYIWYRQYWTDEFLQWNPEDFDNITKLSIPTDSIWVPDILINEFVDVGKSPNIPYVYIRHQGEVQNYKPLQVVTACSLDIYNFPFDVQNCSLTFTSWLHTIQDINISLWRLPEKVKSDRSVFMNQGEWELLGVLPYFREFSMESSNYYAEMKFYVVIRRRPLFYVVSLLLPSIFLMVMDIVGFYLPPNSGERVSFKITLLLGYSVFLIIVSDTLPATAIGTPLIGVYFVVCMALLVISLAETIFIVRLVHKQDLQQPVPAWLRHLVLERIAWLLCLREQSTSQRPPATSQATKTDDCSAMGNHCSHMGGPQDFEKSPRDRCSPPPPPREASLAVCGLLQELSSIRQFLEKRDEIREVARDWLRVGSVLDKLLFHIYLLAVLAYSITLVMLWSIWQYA
Chain of rat Glycine Receptor, Strychnine-sensitive (GlyRStrySens), Glra1 (gene 25674) (P07727 whole entry, looked up): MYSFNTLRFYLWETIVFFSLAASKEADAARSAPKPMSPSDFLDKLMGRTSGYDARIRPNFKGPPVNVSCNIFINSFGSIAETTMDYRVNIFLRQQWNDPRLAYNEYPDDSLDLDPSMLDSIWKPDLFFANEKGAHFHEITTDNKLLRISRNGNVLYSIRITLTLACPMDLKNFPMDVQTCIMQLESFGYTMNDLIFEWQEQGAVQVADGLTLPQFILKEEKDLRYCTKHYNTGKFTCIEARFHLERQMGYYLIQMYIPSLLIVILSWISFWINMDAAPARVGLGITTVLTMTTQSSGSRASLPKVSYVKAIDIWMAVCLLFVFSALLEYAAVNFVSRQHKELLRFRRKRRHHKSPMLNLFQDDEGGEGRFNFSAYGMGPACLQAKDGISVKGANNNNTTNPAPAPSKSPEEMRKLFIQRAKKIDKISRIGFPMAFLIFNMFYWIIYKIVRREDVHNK

For `CCCCCCCCCCCCc1ccccc1S(=O)(=O)O`, the AC50 (as a rule, the midpoint of the concentration-response curve, whichever way the signal moves) in experiment [1] was 20.1 µM (active); in experiment [2], 8.85 µM (active); with NCBI gene 100848466, 17.1 µM (active); in experiment [4] it was 10.9 µM (active); in experiment [5], 39.1 µM (active); in experiment [6], 40.6 µM (active). In experiment [8], the AC50 is 12.2 µM (active). The compound was classed as inactive in [3] and in experiment [7].
Consider `C[C@@H]1C[C@H]2[C@@H]3CCC4=CC(=O)C=C[C@]4(C)[C@@]3(F)[C@@H](O)C[C@]2(C)[C@@]1(O)C(=O)COP(=O)(O)O`, for which the compound was classed as inactive in experiment [9], in experiment [5], in [6] and in experiment [7]. Also, the AC50 is 10.5 µM (active) in the experiment on NCBI gene 100848466 and 0.0307 µM (active) in [10].
Turning to `NC(=O)N(O)[C@@H]1C=C[C@H](Oc2cccc(Oc3ccc(F)cc3)c2)C1`, the outcome in experiment [11], in [12], in [9], in experiment [6] and in [7] was inactive.
In the case of `NC(=O)N1C(=O)C(C(=O)c2cc(Cl)cs2)c2cc(F)c(Cl)cc21` (stereo not given), the call in [13] and in [6] was inactive. Further, the AC50 in experiment [5] is 25 µM (active).
Regarding `CN1CCC[C@H]1c1cccnc1`, in experiment [5], the compound was called inactive.
As to `CCCOC(=O)c1ccc(O)cc1`, the compound was called inactive in experiment [5] and in experiment [10]. Further, the AC50 in [6] is 6.72 µM (active) and 10.6 µM (active).
With `CC(O)CO` (stereo not given), the compound was classed as inactive in experiment [7] and in experiment [8].
Take `Cc1cc(CCN2CCN(c3nsc4ccccc34)CC2)cc2c1NC(=O)CC2(C)C`: the call in experiment [5], in experiment [6] and in [7] was inactive.
As to `OC1CCC(C2CCCCC2)CC1` (stereo not given), the compound was called inactive in experiment [5], in [10], in [6] and in [7]. In [10], the AC50 was 22.4 µM (active).
Take `CC1=C(/C=C/C(C)=C/C=C/C(C)=C/C(=O)O)C(C)(C)CCC1`: the outcome in [5] and in experiment [6] was inactive.
For `CN1CCN(c2ccccc2/C=C2\SCCN(c3ccc(Cl)c(Cl)c3)C2=O)CC1`, the compound was classed as inactive in experiment [5] and in [8].
Take `c1ccc2c(c1)Cc1ccccc1-2`: the compound was called inactive in [6].
With `CC(C)(C)CC(C)(C)c1ccc(O)c(-n2nc3ccccc3n2)c1`, the call in experiment [6] and in [7] was inactive.
As for `CCCCC(CC)COC(=O)CCCCC(=O)OCc1ccccc1` (stereo not given), the result in experiment [10] was inactive.
With `CCc1nn(C2CCCCC2)c2cc(C3(C#N)CCC(C(=O)O)CC3)ccc12` (stereo not given), the outcome in [6] and in experiment [7] was inactive.
As for `O=C1OC2(c3ccccc31)c1cc(Br)c(O)c(Br)c1Oc1c2cc(Br)c(O)c1Br`, the result in experiment [5] and in experiment [6] was inactive. Besides, the AC50 in [10] is 38.1 µM (active); in experiment [6], 16.8 µM (active); in experiment [7], 62.2 µM (active).
For the compound `CCCCC(CC)COC(=O)CCCCC(=O)OCC(CC)CCCC` (stereo not given), the compound was called inactive in [7] and in experiment [8].
As to `CCC(C)(C)C1CCC(O)CC1` (stereo not given), the AC50 is 16.4 µM (active) and 12.9 µM (active) in [5]; 32.1 µM (active) in [10]; 3.1 µM (active) and 2.51 µM (active) in experiment [6]. In addition, the compound was classed as inactive in experiment [6].
Regarding `c1ccc2cc3c(ccc4ccccc43)cc2c1`, the result in experiment [5], in [6] and in [8] was inactive.
`CCc1ccc(CCOc2ccc(CC3SC(=O)NC3=O)cc2)nc1` (stereo not given): the AC50 in [7] was 75.1 µM (active).
Turning to `CCCCCCCCCCCCN1CCCC1=O`, the result in experiment [6] and in experiment [7] was inactive.
For the compound `Oc1cccc(O)c1`, in experiment [7], the outcome was inactive.
Turning to `CCCCCCCCCCCCCC[N+](C)(C)C`, in [10], the compound was called inactive. Also, in [6], the AC50 is 35 µM (active).
For the compound `N#C[C@@H]1CC(F)(F)CN1C(=O)CNC1CC2CCC(C1)N2c1ncccn1` (stereo not given in full), the call in experiment [7] was inactive.
The same measure, in the same setting: in the case of `CCOC(=O)CC(O)(CC(=O)OCC)C(=O)OCC` it was “inactive”.
With `O=[N+]([O-])c1ccc(O)cc1`, the outcome in experiment [5] and in experiment [6] was inactive.
Turning to `C=C(C)C(=O)OCCC(F)(F)C(F)(F)C(F)(F)C(F)(F)C(F)(F)C(F)(F)F`, the compound was classed as inactive in experiment [5].
Regarding `O=C(O)Cc1cc(I)c(Oc2cc(I)c(O)c(I)c2)c(I)c1`, the compound was called inactive in experiment [5] and in experiment [6].
Consider `CC(C)CCCCCCOC(=O)CCCCC(=O)OCCCCCCC(C)C`, for which, in experiment [8], the compound was classed as inactive.
As to `OC1CCCCC1`, in experiment [6], the AC50 is 0.0267 µM (active) and the compound was classed as inactive. In experiment [7], the compound was classed as inactive.
As for `COCC(C)O` (stereo not given), the AC50 in experiment [5] is 3.69 µM (active); in experiment [6], 1.82 µM (active).
